Assay outcomes deposited in PubChem by several laboratories.
Sampled rows, rich in hits. Any-hit rate of the full collection: about 4.8%.
Beta apoptosis: beta cell apoptosis inhibition; INS-1E cytokine-induced death, ATP luminescence, 48 h; percent of positive-control rescue, neutral wells zero; protection from apoptosis, % (test concentration not listed); 300,000 compounds, 0.8% hits;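 active means Every replicate reaches about 75%, or at least half do and their mean reaches it too, limit read from the data; inconclusive means At least half of replicates reach the limit but their mean does not; inactive means Under half of replicates reach the limit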;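 further: 0% = cytokine-treated negative control wells and 100% = positive control rescue; higher means more ATP so stronger rescue from cytokine killing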
CSC inhib: blocks cancer stem cells; cancer stem cell-like cells viability, luminescence; inhibition, % at 7.5 µM; 300,000 compounds, 1.1% hits; AID 2717; in the data active means inhibition above about 75%; inconclusive means no clear call, values can overlap the other calls; tested in HMLE shEcad cells
Mdm2 MdmX PPI: inhibitors of human Mdm2/MdmX interaction; O15151+Q00987; SaOS-2 split-luciferase Mdm2/MdmX complementation, luminescence; inhibition, % at 8 µM; 330,000 compounds, 3% hits; AID 485346;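 active means inhibition of at least 50% at 8 µM in the primary screen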
Target sequence (O15151 whole entry, looked up): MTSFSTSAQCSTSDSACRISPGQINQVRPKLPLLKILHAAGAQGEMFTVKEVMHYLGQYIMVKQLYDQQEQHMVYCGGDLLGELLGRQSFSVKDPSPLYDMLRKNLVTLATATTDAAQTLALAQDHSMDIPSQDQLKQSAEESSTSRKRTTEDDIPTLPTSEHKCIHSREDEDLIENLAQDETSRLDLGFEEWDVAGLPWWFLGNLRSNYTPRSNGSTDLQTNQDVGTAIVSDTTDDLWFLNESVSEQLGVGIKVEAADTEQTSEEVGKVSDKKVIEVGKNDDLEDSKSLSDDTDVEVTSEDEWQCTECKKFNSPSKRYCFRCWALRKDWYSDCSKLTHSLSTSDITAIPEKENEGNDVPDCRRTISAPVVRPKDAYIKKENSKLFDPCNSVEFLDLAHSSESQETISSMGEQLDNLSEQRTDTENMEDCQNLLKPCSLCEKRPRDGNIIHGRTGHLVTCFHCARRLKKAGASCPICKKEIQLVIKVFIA
Target sequence (Q00987 whole entry, looked up): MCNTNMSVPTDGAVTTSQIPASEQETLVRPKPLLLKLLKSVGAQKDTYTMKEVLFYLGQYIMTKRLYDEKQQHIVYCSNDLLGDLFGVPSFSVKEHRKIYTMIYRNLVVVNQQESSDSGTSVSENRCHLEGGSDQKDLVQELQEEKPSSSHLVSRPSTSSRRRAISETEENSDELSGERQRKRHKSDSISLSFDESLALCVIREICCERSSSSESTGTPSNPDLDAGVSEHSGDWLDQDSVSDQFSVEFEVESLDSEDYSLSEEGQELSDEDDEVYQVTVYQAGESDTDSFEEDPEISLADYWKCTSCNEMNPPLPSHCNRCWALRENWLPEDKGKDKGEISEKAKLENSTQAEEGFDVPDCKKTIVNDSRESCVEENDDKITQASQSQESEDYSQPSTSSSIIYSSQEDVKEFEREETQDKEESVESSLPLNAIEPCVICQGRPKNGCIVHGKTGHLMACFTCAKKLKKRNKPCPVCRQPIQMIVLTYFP
MPTP block: permeability transition pore inhibition. inhibition, % at 10 µM. isolated mouse mitochondria, Ca2+ swelling absorbance, 30 min. AID 602449. 360,000 compounds, 1.4% hits;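 active means inhibition of 50% or more, scaled per plate between neutral and stimulator controls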;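 further: 0% = DMSO wells given calcium and 100% = 1 mM EGTA wells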
Calb FLC: C. albicans growth modulation with fluconazole; growth inhibition, % (concentration not given with the values); 300,000 compounds, 0.57% hits; AID 1979; C. albicans CaCi-2 (fluconazole-resistant clinical isolate) + fluconazole, Alamar Blue growth, 48 h;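 active means growth inhibition above about 58% in most replicates, limit read from the data, passing the limit was not always enough; inconclusive means exactly half the replicates above a set limit; inactive means most replicates below a set limit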;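 further: all wells also contain fluconazole at 8 µg/ml as a sub-toxic cotreatment; 0% = median of DMSO wells and 100% = median of geldanamycin control wells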
MPTP counter: membrane potential counter-screen of mitochondrial pore inhibitors; isolated mitochondria, Rhodamine 123 fluorescence; shares compounds with MPTP block; 5,000 compounds, 78% hits; inhibition, % at 10 µM; in the data active means inhibition above about 22%;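 further: 0% = DMSO vehicle and 100% = positive control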
MPTP swell DR: MPTP inhibition, dose response swelling confirmation; shares compounds with MPTP block; 780 compounds, 58% hits; IC50, µM; isolated mitochondria swelling, absorbance; AID 651561; in the data active means IC50 below about 20 µM
MPTP counter DR: active in counter-screen for permeability transition pore inhibitors; shares compounds with MPTP block; isolated mitochondria counterscreen, fluorescence read-out; IC50, µM; 780 compounds, 49% hits; in the data active means IC50 below about 80 µM
* = called active by the depositor; i = inactive; ? = inconclusive; / = not tested or not shown; + = active, no number.

SMILES	Beta apoptosis	CSC inhib	Mdm2 MdmX PPI	MPTP block	Calb FLC	MPTP counter	others
COc1ccc(C)cc1NC(=O)CN(C)C1CCCCC1	-6	-7	30	-1	-3	/
Cc1cccc(NC(=S)NCCSc2ccc(Cl)cc2)c1	0	33	15	98*	-31	85*
N#C/C(=N\Nc1ccc([N+](=O)[O-])cc1)C(N)=S	39	35	-4	86*	-5	62*
Cc1ccc(C)c(NC(=O)C(Sc2nc3ccc(C)cc3[nH]2)c2ccccc2)c1 (stereo not given)	5	17	30	84*	2	92*
O=C(NCc1cccnc1)c1cccc(OC2CCN(Cc3ccc(CO)o3)CC2)c1	6	1	6	-1	4	/
Cc1ccc(-n2c(SCC(=O)NCc3ccco3)nc3sc4c(c3c2=O)CC(C)(C)SC4)cc1	0	-13	13	1	5	/
O=C(Cc1ccc(Cl)cc1)Nc1ccc(SC(F)F)cc1	0	34	-53	92*	16	105*
COc1ccc(-n2c(O)c(C=Nc3ccccc3)c3ccccc3c2=O)cc1	5	-6	38	0	18	/
O=C(NCc1ccc(Cl)nc1)c1ccc2nc([C@@H]3O[C@H](CO)[C@H](O)[C@H](O)[C@H]3O)[nH]c2c1	/	/	/	0	/	/
Cc1ccc(-c2cc(-c3ccc(C)cc3O)[nH]n2)cc1	-45	-2	-106	3	-2	/
CC(C)(C)NC(=O)C1c2ccccc2OCC(=O)N1Cc1ccccn1 (stereo not given)	/	/	/	-2	/	/
COCCCN=C1NN=C(c2cc(C)n(-c3ccccc3)c2C)CS1	-3	-6	13	3	-4	/
CC(=O)NC(NC(=S)Nc1cccc(Br)c1)C(Cl)(Cl)Cl (stereo not given)	0	4	-13	95*	-3	76*
Cc1ccc(NC(=O)Nc2cnc3ccccc3c2)cc1	10	9	-190	87*	6	71*
COc1ccc(C2CN=NC23CCCc2ccccc2C3=O)cc1 (stereo not given)	-2	15	15	1	4	/
CN(/N=C/c1cc(Cl)cc(Cl)c1O)C(=S)NC(C)(C)C	15	100*	8	85*	-5	75*
Cc1cccc(OCCC(=O)Nc2ccc(F)c(Cl)c2)c1	-2	9	18	78*	-21	79*
O=C(/C=C/[C@H]1O[C@@H](n2cnc3c(NC(=O)c4ccccc4)ncnc32)[C@H](O)[C@@H]1O)NCC1CCCCC1	/	/	/	1	/	/
CCCOc1ccc(S(=O)(=O)NNC(=O)c2cc3ccccc3o2)cc1	3	-8	15	66*	25	31*
CN1CCN(c2ccc(-c3ccnn3C(=O)Nc3cccc(C(F)(F)F)c3)cc2)CC1	8	19	-44	87*	/	100*
O=C1CC2(CCCC2)C(=O)N1CN1CCN(S(=O)(=O)c2ccc(Cl)c(Cl)c2)CC1	4	/	-9	0	/	/
OC[C@H]1O[C@H](c2nc(-c3nc(-c4cccc(-n5cccc5)c4)no3)cs2)C[C@@H]1O	/	/	/	0	/	/
CCN(CC)C(=O)[C@H]1C[C@H](CC(=O)NCC23CC4CC(CC(C4)C2)C3)C(=O)N2CCc3c([nH]c4ccc(Cl)cc34)[C@]12C	/	/	48	-2	/	/
COc1ccc(CN(C)c2ccc(S(=O)(=O)N3CCN(C)CC3)cc2[N+](=O)[O-])cc1OC	102*	/	9	97*	/	99*
O=[N+]([O-])c1ccc(O)c(C2CCCCC2)c1	/	/	/	88*	/	102*
SMILES	Beta apoptosis	CSC inhib	Mdm2 MdmX PPI	MPTP block	Calb FLC	MPTP counter	others
COC(=O)Cc1cc(=O)n2[nH]c(C)cc2n1	-2	0	15	+	0	2	MPTP swell DR=>100;MPTP counter DR=>80
CC(C)[C@@H](NC(=O)OC(C)(C)C)c1cc(C(=O)c2c(-c3ccccc3)[nH]c3ccccc23)c(N)s1	/	/	/	-2	/	/
Cc1c(/C=N/NC(=O)c2ccccc2O)c2ccccn2c1C(=O)c1ccc(F)cc1	4	0	34	98*	-26	56*
COc1ccc(NC(=O)Nc2ccc3c(c2)N(C)C(=O)CS3)cc1OC	1	-14	35	-1	-6	/
CC(C)C(=O)N1CCC(CN=CC2=C(O)CC(C)(C)CC2=O)CC1	-6	-9	-24	69*	-6	113*
Cc1[nH]c2ccccc2c1/C=C(\C#N)S(=O)(=O)c1ccccc1	-11	4	-7	72*	19	61*
O=C(Nc1cccc(Cl)c1)c1ccccc1	0	8	-24	0	/	/
S=C(NCc1ccc(Cl)cc1)Nc1ccc(Cl)cc1Cl	2	1	15	100*	-25	87*
CN1CCN(C(=O)c2ccc3c(c2)N(C)C(=O)/C(=C/c2cccc(Cl)c2)S3)CC1	-5	-15	46	-3	19	/
N#C/C(=C(/O)COC(=O)c1ccc(C#N)cc1)c1nc2ccccc2s1	0	0	0	79*	16	88*
COc1ccc(N=Cc2cc(Cc3ccccc3Cl)cc([N+](=O)[O-])c2O)cc1OC	-1	/	16	62*	?	-5
COc1ccc(CN(C)Cc2nc(Cc3cccc(F)c3)no2)c2cccnc12	62	7	14	73*	32	83*
Cc1ccc(S(=O)(=O)Nc2cc(Cl)c(O)cc2C)cc1	-4	-7	16	65*	-23	13	MPTP swell DR=15*;MPTP counter DR=23*
COc1ccc(CNC(=O)CSc2cccc3cccnc23)cc1	/	/	15	0	2	/
CCOC(=O)[C@]12CCCC=C1N(Cc1ccco1)C(=O)[C@H](CC(=O)N1CCSCC1)C2	/	/	/	-2	/	/
CCc1nnc(NC(=O)c2nc(Cl)ccc2Cl)s1	-4	-23	8	2	4	/
COc1cc(-c2noc(C)c2C(=O)NCCc2c[nH]c3ccccc23)cc(OC)c1OC	4	27	-1	1	11	/
COc1cc(N/N=C(\C)c2ccc(N)cc2)nc(-c2ccccc2)n1	5	-8	14	1	5	/
c1csc(-c2nc3c4ccccc4c4ccccc4c3[nH]2)c1	38	58	47	72*	22	48*
COc1[nH]c(/N=C/c2ccccc2)c(C#N)c1C#N	-1	-12	7	87*	-10	33*
CCOc1cc(CN2CCN(c3ncccn3)CC2)ccc1OC	0	1	-19	3	34	/
Cc1cc(C)n(CCc2nc(-c3ccco3)cs2)n1	-4	-5	4	55*	-4	-6	MPTP swell DR=>100;MPTP counter DR=>80
Cc1cccc(CSCCNC(=S)Nc2ccccc2)c1	1	17	4	82*	-46	79*
CC1CCCCC1NC(=S)Nc1ccc(Cl)cc1Cl (stereo not given)	1	14	-59	93*	-11	87*
